# Source: PubChem BioAssay (National Center for Advancing Translational Sciences (NCATS))
# An excerpt weighted towards active compounds, which were near 7.1% of everything screened.
# ELG1 DNA repair: blocks ELG1-dependent DNA repair in HEK293T cells; HEK293T ELG1-luciferase reporter, luminescence, 16 h; DNA damage induced by 5-fluorouridine; Potency, µM (titrated, usually from 46.1 µM), actives largely listed as inhibitors; 330,000 compounds, 2.3% hits; AID 504467; note: nearly all actives have a fitted effect of over 55% in size
#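 HEK293T cells expressing luciferase-tagged ELG1 (2,000/well) received 5-Fluorouridine plus compound or DMSO for 16 hr at 37 °C. Luciferase was read by ONE-Glo luminescence after 30 min at room temperature.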
# ELG1 genotoxic: inducers of genotoxicity in HEK293T ELG1-luciferase cells | HEK293T ELG1-luciferase reporter, luminescence, 16 h | Potency, µM (series often up to 46 µM), usual class: activators | 330,000 compounds, 1.3% hits | AID 504466; note: nearly all actives have a fitted effect of over 60% in size
#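 Screening used a luciferase reporter fused to human ELG1 in HEK293T cells. Luminescence was read on a CCD plate imager after 16 hr exposure and 30 min ONE-Glo incubation.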
# AT treatment: candidate therapy for ataxia-telangiectasia. 320,000 compounds, 0.19% hits. F2112 A-T fibroblasts, KAP-1 phosphorylation AlphaLISA; neocarzinostatin DNA damage 30 min before lysis. Potency, µM (titrated, usually from 57.5 µM), usual class: activators. AID 485349; note: nearly all actives have a fitted effect of over 45% in size
#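 hTERT-immortalized A-T patient fibroblasts (F2112), 500 cells/well in OPTI-MEM, 1% FBS, got compounds for 60 min, then NCS for 30 min at 37C. Lysates were then assayed for phospho-KAP-1 by AlphaLISA (anti-pKAP1 donor, anti-KAP1 acceptor beads), 6 hr at 25C.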
# SW480 rereplic: DNA re-replication induction in SW480 cells; AID 624297; SW480 DNA re-replication, Hoechst DNA content imaging, 48 h; Potency, µM (top dose mostly 46.1 µM), hits mostly activators; 340,000 compounds, 1.8% hits; note: nearly all actives have a fitted effect of over 55% in size
#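 Cells (250 per well) received 23 nL compound or DMSO by pin tool and were kept 48 hr at 37 C, 5% CO2. Nuclei were then stained with Hoechst for 40 min and scanned for DNA content.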
# MCF10A rereplic: induces DNA re-replication in MCF 10a normal breast cells | 350,000 compounds, 2.9% hits | MCF 10A DNA re-replication, Hoechst nuclear intensity, 48 h | AID 624296 | Potency, µM (highest dose often 46.1 µM), most hits filed as activators; note: nearly all actives have a fitted effect of over 50% in size
# p53 reactivation: mutant p53 re-activation in reporter cells; H1299 p53-A138V BP100-luciferase reporter, luminescence, 24 h; Potency, µM (doses to about 92.2 µM), hits mostly activators; 320,000 compounds, 0.063% hits; AID 504706; note: nearly all actives have a fitted effect of over 45% in size
#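 H1299 (p53-null), stable ts p53-A138V + BP100-Luc; 1000 cells/well, Opti-MEM/10% FBS; cpd 4 pt, 1:5; 24 h, 37 deg C, 5% CO2; detection reagent 10 min RT; luminescence.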
# A number is an active result; i = inactive; ? = inconclusive; nt = no result given; [ ] = remark or other dose. Calls come from the whole dose curve; as a rule, active = well fitted curve in the direction sought with a large enough effect; inconclusive = small, poorly fitted or top-dose-only effect, or another doubt; inactive = no such curve, though single readings can be large; an effect the other way counts as inactive or inconclusive.
SMILES,ELG1 DNA repair,ELG1 genotoxic,AT treatment,SW480 rereplic,MCF10A rereplic,p53 reactivation
O=C(O)c1ccc(NS(=O)(=O)Cc2ccc(Cl)c(Cl)c2)cc1,nt,nt,nt,i,i,nt
CCOC(=O)C(=Cc1ccc(-n2ccnc2)cc1)C(=O)OCC,?,i,i,6.5µM,2.6µM,i
Cc1cccc(N2CCN(C(=O)CCS(=O)(=O)c3ccc4c(c3)NC(=O)CO4)CC2)c1C,i,i,i,i,i,i
CCOC(=O)C(=Cc1ccc(Br)cc1)C(=O)OCC,?,i,i,7.3µM,1.6µM,i
COc1ccc(-n2cc(C#N)c(=O)n(Cc3ccc(F)cc3)c2=O)cc1,?,i,i,13µM,?,i
CSc1ncccc1C(=O)Nc1cccc(S(=O)(=O)N2CCCCCC2)c1,?,i,i,i,i,i
O=c1c(-c2ccc3c(c2)OCCO3)coc2cc(O)cc(O)c12,?,2.5µM,nt,i,i[0.0737 µM],?
O=C(Nc1cccnc1)c1cc(-c2ccc(Br)cc2)on1,?,5.8µM,i,i,i,i
COc1ccc(CCNC(=O)/C=C/c2ccc3ccccc3n2)cc1OC,?,i,i,21µM,16µM,i
COC(=O)C1N[C@@H]([C@@H](NC(=O)COc2ccccc2)C(=O)NCc2ccsc2)SC1(C)C (some centres not stated),nt,nt,nt,i,?,nt
COc1ccc(/C=N/NC(=O)c2[nH]ncc2Br)c(OC)c1,?,26µM,i,i,i,i
Cc1ccc(-n2c(=O)c(C#N)cc3c(=O)n4ccccc4nc32)cc1,i,i,i,2.06µM,?,i
CCCCn1c(N)c(N(CC)C(=O)c2cccc(S(=O)(=O)N3CCN(C)CC3)c2)c(=O)[nH]c1=O,i,i,i,i,i,i
CCOC(=O)c1c(C)oc2ccc(OCC(=O)C(C)(C)C)cc12,?,i,nt,i[9.22 µM],i,i
O=c1cc(C(O)C[N+](=O)[O-])occ1OCc1ccccc1 (configuration not stated),nt,nt,nt,?,i,nt
CCN(CC)S(=O)(=O)c1cccc(C(=O)NNC(=O)C2=NN(c3ccccc3)C(=O)CC2)c1,i,i,i,i,i,i
CC(=O)Oc1cc(C)c(OC(C)=O)c2ccccc12,nt,nt,nt,26.6µM,?,nt
CSc1nsc(/C=C/Nc2ccc(Cl)cc2)c1C#N,i,i,i,i[9.22 µM],?,i
C=CCNC(=O)C(=O)NCCOc1ccccc1Cl,i,i,i,21µM,?,i
C#CCNC(=O)C1=C[C@@H](C)C[C@@H](OCc2ccc(CO)cc2)O1,i,i,i,i,i,i
COc1ccc(CCNC(=O)CNCCc2ccc(F)cc2)cc1,i,i,i,i,i,i
CCN1CCN(c2ccc(S(=O)(=O)N3CCCCC3)cc2NC(=O)COc2ccc(Cl)c(C)c2)CC1,23.1µM,i,i,16.4µM,i,i
Clc1ccc(-c2nnc(-c3cccc4ccccc34)o2)cc1Cl,?,i,16µM,i,i,i
Cc1ccccc1-c1ccc(/C=C2/SC(N3CCOCC3)=NC2=O)o1,8.2µM,i,i,?,16.4µM,i
COc1ccc(-c2noc(CCC(=O)NC3CCCCC3)n2)cc1,i,i,i,?,i,i
SMILES,ELG1 DNA repair,ELG1 genotoxic,AT treatment,SW480 rereplic,MCF10A rereplic,p53 reactivation
CCCC(c1nnnn1Cc1ccco1)N1CCN(c2cc(Cl)ccc2C)CC1 (configuration not stated),i,i,i,i,25µM,i
O=C(O)c1ccccc1C(=O)NNc1ccc(Cl)cc1Cl,i,i,i,i,?,i
CCc1ccc(/C=N/NC(=O)c2nnn(-c3nonc3N)c2C(C)C)cc1,i,i,i,?,i,i
CC12CCC(=O)N1C(C(=O)N1CCN(c3cccc(Cl)c3)CC1)CS2 (configuration not stated),i,i,i,i,i,i
Oc1ccc(-c2csc(Nc3ccccn3)n2)cc1,?,7.3µM,i,i,i,?
CCOC(=O)c1c(NC(N)=O)sc(C)c1C,?,i,i,i,i,i
Cc1nc(N2CCN(C)CC2)c2sc(=S)n(-c3ccccc3)c2n1,?,i,i,i,i,i
Cc1ccc(NC(=O)N2CCCC2C(=O)Nc2nnc(C(C)C)s2)cc1 (configuration not stated),?,i,i,i,?,i
COc1ccc(C(=O)CN2CCN(c3ccc(F)cc3)CC2)cc1,i,i,i,i,i,i
Cc1ccc2nc(-c3ccccc3)cn2c1,?,?,i,i,i,i
CN1CCN(C(c2ccc(Cl)cc2)c2cc(Cl)c3cccnc3c2O)CC1 (configuration not stated),i,i,i,i,?,?
CCn1c(SCc2ccccc2Cl)nc2nc3c(cc2c1=O)CCCC3,?,i,i,?,18µM,i
O=C(Nc1ccc(Cl)cn1)C1CCCN(c2ncnc3c2nc2n3CCCCC2)C1 (configuration not stated),?,i,i,26µM,i,i
Cc1cccc(Nc2nnc(SC/C(O)=C(\C#N)c3nc4ccccc4[nH]3)s2)c1C,i,i,i,?,13µM,i
CCOCCN1CCN(c2c(CC)c(C)nc3cc(-c4cc(OC)cc(OC)c4)nn23)CC1,6.51µM,i,i,i,?,i
Cc1cc(CC(C)CC(C)(C)C)n(O)c(=O)c1 (configuration not stated),nt,nt,nt,?,10.6µM,nt
O=C(/C=C/c1cccc2ccccc12)c1ccncc1,i,i,i,?,12µM,?
COCCNC(=O)CSc1n[nH]c(=O)n1CCc1ccccc1,i,i,18µM,i,i,i
CN(C)c1nc(-c2ccc([N+](=O)[O-])cc2)cs1,?,12µM,i,i,i,?
Cc1nn(C2CCS(=O)(=O)C2)c(C)c1CN(C)C(=O)c1ccc(Cl)cc1 (configuration not stated),i,i,i,i,i,i
COc1cccc(-c2nn(-c3ccccc3)cc2C(=O)OCC(=O)Nc2ncc(Cl)cc2Cl)c1,20.6µM,i,i,i,i,i
N#Cc1c(NC(=O)c2nc3ncccn3n2)sc2c1CCCCC2,?,2.31µM,i,i,?,?
CC(C)Cn1c(SCC(=O)N2CCc3ccccc3C2)nc(O)cc1=O,i,i,i,i,i,i
CCN1CCC(CN2CCNC2=S)CC1,nt,nt,nt,16.4µM,i,nt
Cn1cc([N+](=O)[O-])c(C(=O)Nc2ccc(-c3nc4ccccc4o3)cc2)n1,i,?,i,?,3.7µM,?
CC(=O)C1=C(c2ccccc2)N(C(C)=O)n2c(C)nnc2S1,i,i,i,?,?,i
Cc1ccc(S(=O)(=O)N(C)c2ccc3sc(C)nc3c2)cc1,i,i,i,?,9.2µM,i
Cc1cccc(Nc2nc(N)c([N+](=O)[O-])c(N3CCC(C)CC3)n2)c1,i,i,i,?,23.1µM,i
